Source: PubChem BioAssay AID1851 (National Center for Advancing Translational Sciences (NCATS), 2009)
Where “and” joins values, the source holds several entries; their conditions need not be identical. Identical values can stand only once. Screen size: about 16,000 compounds; about 5,100 (32%) were called active. About 25% were inconclusive and are not listed. Some of the results follow. Unmarked numbers belong to inactive results. Calls come from the whole dose curve; as a rule, active = well fitted curve in the direction sought with a large enough effect; inconclusive = small, poorly fitted or top-dose-only effect, or effect the other way; inactive = no such curve, though single readings can be large or run the other way.

Biological target: Cytochrome P450 3A4 (Homo sapiens) (UniProt P08684)
Sequence (P08684 whole entry, looked up): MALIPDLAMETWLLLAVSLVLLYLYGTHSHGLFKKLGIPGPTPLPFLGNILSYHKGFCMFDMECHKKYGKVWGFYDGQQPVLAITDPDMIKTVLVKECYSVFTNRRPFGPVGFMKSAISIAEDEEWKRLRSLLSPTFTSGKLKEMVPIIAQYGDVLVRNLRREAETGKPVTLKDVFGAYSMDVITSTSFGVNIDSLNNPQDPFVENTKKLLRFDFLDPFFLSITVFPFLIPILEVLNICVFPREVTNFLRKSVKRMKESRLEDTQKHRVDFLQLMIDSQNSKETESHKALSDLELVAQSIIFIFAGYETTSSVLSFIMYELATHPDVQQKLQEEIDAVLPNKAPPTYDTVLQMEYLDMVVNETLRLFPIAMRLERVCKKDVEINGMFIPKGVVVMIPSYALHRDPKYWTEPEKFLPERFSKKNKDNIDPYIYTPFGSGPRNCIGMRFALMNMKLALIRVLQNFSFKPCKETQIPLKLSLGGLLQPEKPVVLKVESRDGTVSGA
Assay: Cytochrome panel assay with activity outcomes
Settings: recombinant CYP, pro-luciferin dealkylation, luminescence, p450-cyp3a4; series mostly up to 57.1 µM; activity, negative = inhibition: at the top concentration
% is set by controls: 0 for no effect and ±100 for the full control effect.

| Compound | AC50 | activity, negative = inhibition |
| --- | --- | --- |
| CC(=O)OC[C@@H]1O[C@H](C/C=N\OC[C@@H](O)COCc2ccco2)C=C[C@@H]1OC(C)=O | – | -26.2% [at 11.4 µM] |
| Cc1nc2cnc(N(C)C)nc2n(C2CC2)c1=O | – | 2.85% |
| CCn1c(-c2nonc2NC(=O)c2ccccc2)nc2ccccc21 | 3.16 µM (active) | – |
| O=C(O)[C@@H](O)[C@@H](O)[C@@H](O[C@H]1O[C@@H](CO)[C@@H](O)[C@@H](O)[C@@H]1O)[C@@H](O)CO | – | 1.47% [at 25.6 µM] |
| CCCCN(CC)S(=O)(=O)c1ccc(C(=O)Nc2nnc(CSC)o2)cc1 | – | 2.56% [at 11.4 µM] |
| CCN1C(=O)[C@@H]2[C@H]3C(=CC[C@@H]2C1=O)C1(OCCCO1)[C@H]1O[C@@H]1[C@H]3O | – | -21.4% [at 11.4 µM] |
| O=C(O)C[C@H](Cc1ccc2c(c1)OCO2)C(=O)O | – | -6.76% [at 11.4 µM] |
| CCCS(=O)(=O)N1CCCC(C(=O)NCCCN2CCN(c3ccc(F)cc3)CC2)C1 (stereo not drawn) | – | 14.9% [at 2.29 µM] |
| COc1ncc2nc(-c3cc(F)cc(F)c3)c(=O)n(-c3ccccc3)c2n1 | – | -23.8% |
| O=C1[C@H]2CCn3c(=O)n(-c4ccccc4)c(=O)n3[C@H]2[C@H](O)[C@H]2O[C@@H]12 | – | -11.9% [at 11.4 µM] |
| COc1ccc(NC(=O)CSc2nc3ccccc3c(=O)n2CCC(=O)N2CCCCC2)cc1 | 2 µM (active) | – |
| Cn1c(=O)n(CC#N)c2ccccc21 | – | -1.21% [at 2.29 µM] |
| CCOc1ccc2ccccc2c1C(=O)N[C@@H]1C(=O)N2[C@@H]1SC(C)(C)[C@@H]2C(=O)O | – | -1.29% [at 25.6 µM] |
| CCOC(=O)CCN1C(=O)[C@H]2[C@H]3[C@H](O)[C@H](O)C/C(=N/OC/C=C(\C)CCC=C(C)C)[C@H]3CC[C@@H]2C1=O | – | -16.7% [at 11.4 µM] |
| O=[N+]([O-])c1ccccc1/C=N/n1c(COc2ccccc2)n[nH]c1=S | 5.01 µM (active) | – |
| COc1ccc(O[C@H]2C=C[C@@H](c3ccccc3)O[C@H]2COC(=O)CC/C(C)=N\O[C@@H](C)c2cn([C@H](CO)Cc3ccccc3)nn2)cc1 | 3.98 µM (active) and 5.01 µM (active) | – |
| CC1CN(C(=S)NC(=O)c2ccc([N+](=O)[O-])cc2)CC(C)O1 (stereo not drawn) | – | 2.57% [at 2.29 µM] |
| COc1ccc(CC(=O)N2CCN(c3ccc(C4=NNC(=O)CC4C)cc3)CC2)cc1 (stereo not drawn) | – | -9.27% [at 2.29 µM] |
| Cc1ccc(C(=O)Nc2ccc(Cc3ccncc3)cc2)cc1[N+](=O)[O-] | 0.355 µM (active) | – |
| FC(F)(F)c1nc2ccccc2nc1N/N=C/c1ccc(Cl)cc1 | 25.1 µM (active) | – |
| CCC(=O)NNc1cc(=O)c2c(=O)n(C)c(=O)n(C)c2[nH]1 | – | 1.3% [at 2.29 µM] |
| O=c1[nH][nH]c(=S)c(=O)[nH]1 | – | -14.1% [at 11.4 µM] |
| CN(C)CCC=C1c2ccccc2CCc2ccccc21 | – | -25.3% |
| NCCCCCCCCCCNS(=O)(=O)c1cccc2c(Cl)cccc12 | 2.51 µM (active) | – |

| Compound | AC50 | activity, negative = inhibition |
| --- | --- | --- |
| CCOc1ccc(/C(O)=C2/C(=O)C(=O)N(CCCn3ccnc3)C2c2cccs2)cc1Cl (stereo not drawn) | 0.282 µM (active) | – |
| c1cncc(CNc2ncncc2-c2ccc3c(c2)OCO3)c1 | 0.398 µM (active) | – |
| COc1ccc(Oc2ncc3nc(-c4cccc(C#N)c4)c(=O)n(Cc4cccc(OC)c4)c3n2)cc1 | 2 µM (active) | – |
| CC1(CCC(=O)OC2CCCCC2)OCCO1 | – | -7.62% [at 11.4 µM] |
| C=CC1=C[C@@H](O)C2OC2C12OCCCO2 (stereo partly drawn) | – | -4.04% [at 11.4 µM] |
| Cc1ccc(Cn2nnc3c(=O)[nH]c(C4CCN(C(=O)Cc5cccs5)CC4)nc32)cc1 | 4.47 µM (active) | – |
| NCCCCCCNS(=O)(=O)c1cccc2c(Cl)cccc12 | 3.98 µM (active) and 2.51 µM (active) | – |
| C#CCCCO/N=C1/C[C@@H](O)[C@@H](O)[C@@H]2[C@@H]3C(=O)N(Cc4ccccc4)C(=O)[C@H]3CC[C@@H]12 | – | -23.2% [at 11.4 µM] |
| O=C(c1cc(C(F)(F)F)cc(C(F)(F)F)c1)N1CCC[C@@]2(CCN(Cc3ccccc3)C2)C1 | 5.01 µM (active) | – |
| Cc1ccc(C)c(Nc2nc3nonc3nc2N2CCOCC2)c1 | – | -12.1% [at 2.29 µM] |
| CC(C)C12CC[C@@]3(CC[C@H]4[C@@](C)(CCC[C@]4(C)C(=O)O)[C@@H]3C1)[C@@H](CN)C2 | – | -9.26% [at 11.4 µM] |
| O=C(Nc1ccc(Br)cc1)C1CCC(=O)N1Cc1ccccc1Cl (stereo not drawn) | – | -3.06% [at 11.4 µM] |
| C=CCn1c(SCC(=O)N2CCc3ccccc3C2)nc2ccccc2c1=O | 2.51 µM (active) | – |
| Cc1cc(NC(=O)c2cccc(F)c2)no1 | – | -14.9% |
| C[C@@]1(C(=O)O)CCC[C@@H]1C(=O)O | – | -5.72% [at 11.4 µM] |
| CC(=O)N1CCC2(CCCN(c3ncccn3)C2)CC1 | – | 5.39% |
| Cc1cnc(CNc2ncnc3ccc(-c4ccccc4C(F)(F)F)cc23)cn1 | 2 µM (active) | – |
| CN(C)Cc1ccccc1-c1nccc(N(C)C)n1 | 10 µM (active) | – |
| O=C(O)CN1CCN(Cc2ccc(F)cc2Cl)C1=O | 2.24 µM (active) | – |
| O=C1C2C3C=CC(C2C(=O)N1CN1CCOCC1)C1C2C(=O)N(CN4CCOCC4)C(=O)C2C31 (stereo not drawn) | – | -1.18% [at 11.4 µM] |
| CC(C)CO/N=C1/C[C@@H](O)[C@@H](O)[C@@H]2[C@@H]3C(=O)N(C[C@@H]4CCCO4)C(=O)[C@H]3CC[C@H]12 | – | -0.365% [at 11.4 µM] |
| Cc1nc2c(ccc3nc(NC(=O)c4ccc5c(c4)OCCO5)sc32)s1 | 6.31 µM (active) | – |
| CC(C)CNS(=O)(=O)c1cc(C(=O)N2CC(C)OC(C)C2)c(Cl)cc1Cl (stereo not drawn) | 3.16 µM (active) | – |
| CC(=O)OC[C@@H]1O[C@@H](O/N=C2/C[C@@H](O)[C@@H](O)[C@@H]3[C@@H]4C(=O)N(C5CCCCC5)C(=O)[C@H]4CC[C@H]23)[C@H](OC(C)=O)[C@H](OC(C)=O)[C@@H]1OC(C)=O | – | -4% [at 11.4 µM] |
